According to ChEMBL document CHEMBL1201862, “PubChem BioAssay data set” (2004):
The campaign covered roughly 53,000 sequences. About 4,900 (9.2%) were called active. No stated cut-off is given here; in the data, active = GI50 up to about 1.1 µM and inactive = higher. Many of the other results were omitted from the sample, so actives are more common in it than they were. Measured potencies and affinities stand elsewhere.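 Results reflect a 48-hour exposure of cells in 96-well plates to compound at five concentrations. GI50 marks 50% less growth.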

System: NCI-H522
Test: NCI tumour cell line growth inhibition, 48 h

| Substance | GI50 |
| --- | --- |
| CISPLATIN, CHEMBL11359 | 2030 nM |
| cis-Bis[[(trimethylsilyl)methyl]amino]tetrachloroplatinum(IV), CHEMBL2146191 | 8220 nM |
| [Bis(aminomethyl)tetramethylenesilane]tetrachloropaltinum(IV), CHEMBL2146189 | 2180 nM |
| [Bis(aminomethyl)diethylsilane]tetrachloroplatinum(IV), CHEMBL2146203 | 2650 nM |
| [Bis(aminomethyl)pentamethylenesilane]tetrachloropaltinum(IV), CHEMBL2146204 | 776 nM |
| [Bis(aminomethyl)dimethylsilane]dichloroplatinum (II), CHEMBL2146201 | 4940 nM |
| [Bis(aminomethyl)tetramethylenesilane]dichloropaltinum(II), CHEMBL2146205 | 7620 nM |
| mu-(1,7-nanodiamine-N,N')bis-(cis-aminedichloroplatimum (II)), CHEMBL2146215 | 7940 nM |
| [Bis(aminomethyl)pentamethylenesilane]dichloropaltinum(II), CHEMBL2146202 | 1520 nM |
| [Bis(aminomethyl)dimethylsilane]tetrachloroplatinum(IV), CHEMBL2146190 | 1830 nM |
